Measurements as given in PubChem BioAssay (NCATS).
Results filed as inconclusive are left out. Where a call stands in place of a potency, no number is given. A structure can be active in one record and inactive in another. Calls of active or inactive are those of the source. Unless noted, calls come from the whole dose curve; as a rule, active = well fitted curve in the direction sought with a large enough effect; inconclusive = small, poorly fitted or top-dose-only effect, or another doubt; inactive = no such curve, though single readings can be large; an effect the other way counts as inactive or inconclusive.

What was measured:
[1] = test system: Zika virus NS2B-NS3 protease; experiment: Primary screen GU AMC qHTS for Zika virus inhibitors (AID 1347154); note: nearly all actives have a fitted effect of over 70% in size
Summary of the method: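 Unlinked Zika NS2B hydrophilic domain/NS3 protease domain noncovalent complex (25 nM final) in 10 mM Tris-HCl pH 8.0, 0.01% Tween 20, with AMC peptide substrate. Fluorescence (ex 340, em 450 nm) change over 15 min, room temperature; percent inhibition fitted to 4-parameter Hill equation.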

[2] = Counterscreen qHTS for small molecule stabilizers of the endoplasmic reticulum resident proteome: GLuc-NoTag assay (AID 1508627);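 note: SH-SY5Y cells given compound then 100 nM thapsigargin to empty ER calcium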
Summary of the method: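 SH-SY5Y cells stably expressing constitutively secreted GLuc (no SERCaMP tag) were pre-incubated 5 h, treated with compound for 19 h, then 100 nM thapsigargin for 4 h at 37C; medium GLuc read by coelenterazine luminescence.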

[3] = Confirmatory qHTS for small molecule stabilizers of the endoplasmic reticulum resident proteome: Secreted ER Calcium Modulated Protein (SERCaMP) assay (AID 1508628); note: nearly all actives have a fitted effect of over 40% in size; note: potency is the fitted concentration of half-maximal effect
Summary of the method: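 We seeded SH-SY5Y-GLuc-SERCaMP cells, added compounds (three concentrations in the primary run, eleven up to 76.6 uM in confirmation), incubated 16 h, depleted ER calcium with thapsigargin, and read luciferase 4 h later.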

[4] = molecular target: Glucocorticoid receptor (Homo sapiens) (UniProt P04150); experiment: GR-GFP Redistribution (AID 450;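 active = compounds whose dose series gives a full or clear partial fitted curve of increased nuclear translocation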; note: potency is the fitted concentration of half-maximal effect); details: U2OS GR-GFP nuclear translocation, laser cytometry, 2 h
[5] = molecular target: Glucocorticoid receptor (Homo sapiens) (UniProt P04150); experiment: GR-EFC Redistribution (AID 451; calls by dose curve; note: potency is the fitted concentration of half-maximal effect); details: CHO-K1 GR-EFC translocation, beta-gal luminescence, 2 h
Summary of the method: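 CHO-K1 cells stably expressing nuclear-localized β-gal enzyme acceptor and GR fused C-terminally to the enzyme donor fragment; ligand-driven nuclear translocation restores β-gal by complementation. Compounds titrated up to 46 uM final, 2 h at 37 °C; luminescence read.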

[6] = molecular target: Mitogen-activated protein kinase 10 (Mus musculus) (UniProt Q61831); experiment: JNK3 AlphaScreen Assay (AID 530; active = well fitted curve in either direction with a large enough effect, not every such curve was filed as active;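 note: kinase came from lysate of stimulated human HepG2 cells; signal reports phosphorylation of biotinylated GST-cJun 1-79 at Ser73 with 10 µM ATP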)
Summary of the method: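 JNK3 came from HepG2 lysates pre-activated with IL-1beta and TNF-alpha and phosphorylated biotinylated GST-cJun (1-79) at 10 uM ATP, pH 7.6, room temperature. Compounds were titrated. AlphaScreen signal used anti-phospho-cJun (Ser73) antibody.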

[7] = molecular target: DNA dC->dU-editing enzyme APOBEC-3G (Homo sapiens) (UniProt Q9HC16); experiment: qHTS for inhibitors of Vif-A3G interactions: Validation (AID 588379)
Summary of the method: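 HeLa cells stably expressing Vif and A3G-eYFP, 700 cells/well, incubated overnight at 37 deg C, then exposed to compound overnight at 37 deg C. Inhibition of Vif-mediated degradation read as increased yellow fluorescence (Ex 488/Em 500-530) by laser-scanning cytometry.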

[8] = Cell Viability qHTS for small molecule stabilizers of the endoplasmic reticulum resident proteome (AID 1508629); details: cell viability counter-screen, 100 nM thapsigargin for final 4 h;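 note: human SH-SY5Y neuroblastoma cells carrying the GLuc-SERCaMP reporter; compound exposure about 46 h in total before the viability read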
[9] = AP1 Signaling Pathway (AID 357; active = well fitted curve in either direction with a large enough effect, not every such curve was filed as active;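 note: ME-180 reporter cells stimulated with EGF at its EC50 level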); details: ME-180 AP-1-bla reporter, EGF-induced, beta-lactamase ratio, 5 h
Summary of the method: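 Read-out was the 460nm/530nm emission ratio (excitation 405nm) after CCF4 loading for 2.5 hours at room temperature. Cells carried an AP-1-driven beta-lactamase reporter, were stimulated with EC50 EGF plus compound for 5 hours, and AC50 values came from titrations.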

[10] = Stat Signaling Pathway (AID 446; active = well fitted curve in either direction with a large enough effect, not every such curve was filed as active;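 note: ME-180 cervical cancer cells given 40 pM IL-6 alongside compound; SIE-controlled beta-lactamase reporter measured as 460/530 nm FRET emission ratio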); details: ME-180 SIE beta-lactamase reporter, IL-6 stimulated, 5 h
Summary of the method: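 ME-180 SIE-bla cells; overnight plating; cpd + IL-6 40 pM, 5 h, 37 C; LiveBLAzer 2.5 h RT; 460/530 nm emission ratio. Normalized to 300 pM IL-6 and 125 nM JAK inhibitor controls.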

[11] = molecular target: Guanine nucleotide-binding protein G(i) subunit alpha-1 (Homo sapiens) (UniProt P63096); experiment: qHTS Assay for Inhibitors of RGS12 GoLoco Motif Activity (Green Fluorophore) (AID 879);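 note: negative values mean loss of peptide binding seen as reduced polarization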
Summary of the method: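 Fluorescence polarization assay: 50 nM Gαi1 with 10 nM FITC-labeled RGS12 GoLoco peptide in 10 mM Tris pH 7.5, 150 mM NaCl, 0.1 mM GDP, 0.05% NP40, 10 min at room temperature with compound.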

[12] = qHTS Assay for Identification of Small Molecule Agonists for Thrombopoietin (TPO) Signaling Pathway (AID 917)
Summary of the method: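 Murine Ba/F3 cells stably expressing human TPO receptor and a Glycoprotein IIb promoter–luciferase reporter were IL-3-starved overnight, then treated with compounds plus TPO (26 pM final, its EC50) for 24 hrs at 37 C; luminescence was read.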

[13] = molecular target: Pyruvate kinase (Leishmania mexicana) (UniProt Q27686); experiment: qHTS Validation Assay for Inhibitors of Leishmania Mexicana Pyruvate Kinase (AID 945)
Summary of the method: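 Pyruvate kinase activity of E451W LmPYK (0.2 nM) was followed as ATP output after 1 h at room temperature with 0.5 mM PEP and 0.1 mM ADP, detected by PKLight luminescence.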

[14] = molecular target: Pyruvate kinase PKM (Homo sapiens) (UniProt P14618); experiment: qHTS Assay for Activators of Human Muscle Pyruvate Kinase (AID 954; active = well fitted curve in the direction sought with a large enough effect, not every such curve was filed as active)
Summary of the method: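 Luminescence from a luciferase ATP-detection/stop reagent reported PKM2 activity. Reactions contained 0.1 nM purified human enzyme, 0.5 mM PEP, 0.1 mM ADP and 7 mM MgCl2 at pH 7.2, run 1 h at RT.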

[15] = molecular target: Alpha-galactosidase A (Homo sapiens) (UniProt P06280); experiment: Counterscreen for Glucocerebrosidase Inhibitors: qHTS Assay for Human alpha-Galactosidase at pH 4.5 (AID 992)
Summary of the method: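 Enzyme at 2 nM final was combined with compound (0.7 nM to 77 uM) and 80 uM 4-methylumbelliferyl alpha-D-galactopyranoside in 50 mM citric acid, 0.005% Tween-20, pH 4.5. After 20 min at room temperature, fluorescence was read (Ex 365/Em 440 nm); AC50 came from Hill fits.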

[16] = molecular target: alpha-glucosidase (Oryza sativa, rice) (UniProt Q653V4); experiment: Counterscreen for Glucocerebrosidase Inhibitors: qHTS Assay for Rice alpha-Glucosidase at pH 5.0 (AID 997)
Summary of the method: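 Rice alpha-glucosidase (4 nM final) with 400 uM 4-methylumbelliferyl-alpha-D-glucopyranoside in citrate buffer pH 5.0, 20 min at room temperature, stopped at pH 10; fluorescence 365/440 nm, compounds 0.7 nM–77 uM, AC50 from Hill fits.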

[17] = NCATS anti-infectives library activity on HEK293 viability as a counter-qHTS vs the C. elegans viability qHTS (AID 1745854);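 note: HEK293 cells exposed to compounds for 24 hr before the viability read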
Summary of the method: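 Cytotoxicity in human HEK293 cells is measured by ATP-dependent CellTiter-Glo luminescence following a 24 hr incubation with titrated library compounds at 37C. Top final concentration is 41.7 uM.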

Chain of Glucocorticoid receptor (Homo sapiens) (P04150 whole entry, looked up, the tested form may be a part): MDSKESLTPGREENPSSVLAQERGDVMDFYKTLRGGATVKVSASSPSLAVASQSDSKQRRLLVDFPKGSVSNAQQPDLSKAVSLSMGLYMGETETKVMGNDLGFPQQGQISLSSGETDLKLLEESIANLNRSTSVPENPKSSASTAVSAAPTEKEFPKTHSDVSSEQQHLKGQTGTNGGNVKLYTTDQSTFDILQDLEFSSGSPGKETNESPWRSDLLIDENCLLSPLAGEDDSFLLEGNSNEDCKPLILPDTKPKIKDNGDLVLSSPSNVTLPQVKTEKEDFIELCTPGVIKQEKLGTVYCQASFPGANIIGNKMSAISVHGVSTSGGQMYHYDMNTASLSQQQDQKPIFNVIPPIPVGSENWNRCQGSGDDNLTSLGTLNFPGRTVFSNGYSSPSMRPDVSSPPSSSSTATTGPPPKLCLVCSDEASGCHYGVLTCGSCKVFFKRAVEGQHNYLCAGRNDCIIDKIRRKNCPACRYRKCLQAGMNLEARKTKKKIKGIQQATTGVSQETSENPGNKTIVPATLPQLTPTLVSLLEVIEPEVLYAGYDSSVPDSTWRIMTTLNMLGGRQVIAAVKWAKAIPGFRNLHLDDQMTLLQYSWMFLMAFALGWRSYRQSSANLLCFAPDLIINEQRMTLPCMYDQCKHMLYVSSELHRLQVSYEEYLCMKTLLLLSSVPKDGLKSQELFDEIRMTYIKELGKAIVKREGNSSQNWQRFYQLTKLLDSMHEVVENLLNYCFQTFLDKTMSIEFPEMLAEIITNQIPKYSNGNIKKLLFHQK
Chain of DNA dC->dU-editing enzyme APOBEC-3G (Homo sapiens) (Q9HC16 whole entry, looked up): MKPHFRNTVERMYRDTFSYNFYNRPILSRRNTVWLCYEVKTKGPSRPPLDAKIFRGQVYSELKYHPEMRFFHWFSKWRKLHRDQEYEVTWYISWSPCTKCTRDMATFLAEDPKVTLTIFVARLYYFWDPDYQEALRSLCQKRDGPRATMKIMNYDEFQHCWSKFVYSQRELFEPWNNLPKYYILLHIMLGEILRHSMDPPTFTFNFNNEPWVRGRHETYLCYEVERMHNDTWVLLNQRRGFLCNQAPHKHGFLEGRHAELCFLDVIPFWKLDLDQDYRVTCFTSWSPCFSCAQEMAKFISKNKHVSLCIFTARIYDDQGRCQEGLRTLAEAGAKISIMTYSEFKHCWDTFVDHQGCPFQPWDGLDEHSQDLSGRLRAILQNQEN
Chain of Alpha-galactosidase A (Homo sapiens) (P06280 whole entry, looked up): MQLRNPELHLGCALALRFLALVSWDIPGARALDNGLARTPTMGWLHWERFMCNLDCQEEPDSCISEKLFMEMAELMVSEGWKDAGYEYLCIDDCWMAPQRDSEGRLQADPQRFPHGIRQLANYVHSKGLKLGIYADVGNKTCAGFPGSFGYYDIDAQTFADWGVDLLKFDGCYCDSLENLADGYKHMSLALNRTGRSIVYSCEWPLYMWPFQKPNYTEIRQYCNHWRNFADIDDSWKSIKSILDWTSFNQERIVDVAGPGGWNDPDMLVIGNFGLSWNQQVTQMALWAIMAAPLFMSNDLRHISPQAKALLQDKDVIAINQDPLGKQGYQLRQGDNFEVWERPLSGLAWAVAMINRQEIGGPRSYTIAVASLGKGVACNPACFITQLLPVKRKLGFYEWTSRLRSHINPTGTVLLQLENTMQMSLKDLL
Chain of Pyruvate kinase PKM (Homo sapiens) (P14618 whole entry, looked up): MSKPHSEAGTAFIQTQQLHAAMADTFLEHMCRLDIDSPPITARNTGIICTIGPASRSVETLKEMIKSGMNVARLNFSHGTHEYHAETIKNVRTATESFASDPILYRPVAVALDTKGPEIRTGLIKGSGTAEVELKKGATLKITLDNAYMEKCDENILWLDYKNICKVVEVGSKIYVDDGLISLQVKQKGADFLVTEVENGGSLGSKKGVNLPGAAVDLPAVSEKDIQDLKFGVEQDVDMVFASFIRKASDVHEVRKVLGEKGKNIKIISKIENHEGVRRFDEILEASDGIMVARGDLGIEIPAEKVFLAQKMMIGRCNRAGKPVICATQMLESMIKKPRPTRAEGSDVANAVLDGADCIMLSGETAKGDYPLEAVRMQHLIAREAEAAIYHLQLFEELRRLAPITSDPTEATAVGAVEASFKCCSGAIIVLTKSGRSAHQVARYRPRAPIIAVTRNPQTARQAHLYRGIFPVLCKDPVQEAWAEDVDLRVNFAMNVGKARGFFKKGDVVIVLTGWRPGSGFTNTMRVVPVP
Chain of Pyruvate kinase (Leishmania mexicana) (Q27686 2-499 E452W): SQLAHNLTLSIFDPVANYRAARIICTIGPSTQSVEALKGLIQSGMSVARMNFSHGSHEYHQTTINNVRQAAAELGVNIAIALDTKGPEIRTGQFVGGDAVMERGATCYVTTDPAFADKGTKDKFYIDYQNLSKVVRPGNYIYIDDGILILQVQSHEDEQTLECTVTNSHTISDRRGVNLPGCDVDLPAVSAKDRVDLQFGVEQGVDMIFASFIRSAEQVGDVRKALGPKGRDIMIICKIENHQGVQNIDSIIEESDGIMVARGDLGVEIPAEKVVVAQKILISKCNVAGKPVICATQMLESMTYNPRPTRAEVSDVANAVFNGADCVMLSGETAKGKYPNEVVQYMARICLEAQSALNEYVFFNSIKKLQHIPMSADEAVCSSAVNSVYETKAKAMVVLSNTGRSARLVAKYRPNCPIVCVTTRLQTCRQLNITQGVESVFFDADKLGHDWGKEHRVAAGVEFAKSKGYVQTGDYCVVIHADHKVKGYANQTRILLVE
Chain of Guanine nucleotide-binding protein G(i) subunit alpha-1 (Homo sapiens) (P63096 whole entry, looked up): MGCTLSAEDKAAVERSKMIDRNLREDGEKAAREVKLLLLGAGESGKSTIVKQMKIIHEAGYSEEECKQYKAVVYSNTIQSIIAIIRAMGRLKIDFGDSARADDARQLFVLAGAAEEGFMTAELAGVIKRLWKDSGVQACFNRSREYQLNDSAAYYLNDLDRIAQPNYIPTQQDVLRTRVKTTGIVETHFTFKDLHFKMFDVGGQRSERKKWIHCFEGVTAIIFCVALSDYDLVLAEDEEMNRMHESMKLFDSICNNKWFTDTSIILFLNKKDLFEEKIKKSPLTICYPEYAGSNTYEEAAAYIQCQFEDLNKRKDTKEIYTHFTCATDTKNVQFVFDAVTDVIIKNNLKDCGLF

COc1ccc(C2Sc3ccccc3N(CCN(C)C)C(=O)[C@@H]2OC(C)=O)cc1 (some centres not stated)
Potency [1]: inactive
Potency [2]: inactive
Potency [3]: 31.6 µM (active) and inactive

CN1C[C@H](C(=O)N[C@]2(C)O[C@@]3(O)[C@H]4CCCN4C(=O)[C@H](Cc4ccccc4)N3C2=O)C[C@H]2c3cccc4[nH]cc(c34)C[C@@H]21
Potency [4]: > 46 µM (inactive)
Potency [5]: > 46 µM (inactive)
Potency [6]: inactive
Potency [7]: inactive
Potency [1]: inactive
Potency [2]: inactive
Potency [3]: 25.1 µM (active)
max response [8]: 18% (inactive)

COc1ccc(CCN(C)CCC[C@@](C#N)(c2ccc(OC)c(OC)c2)C(C)C)cc1OC
activity change, negative = inhibition ([9]; at 17.2 µM (top of the series)): 2.2% (inactive)
activity change, negative = inhibition ([9]; at 38 µM (top of the series)): 10.5% (inactive)
activity, negative = inhibition ([10]; at 17.2 µM (top of the series)): -16.1% (inactive)
activity, negative = inhibition ([10]; at 38 µM (top of the series)): -6.6% (inactive)
Potency [6]: inactive
outcome [11]: inactive
Potency [12]: inactive
Potency [13]: inactive
outcome [14]: inactive
outcome [15]: inactive
outcome [16]: inactive
Potency [7]: inactive
Potency [1]: inactive
Potency [2]: inactive
Potency [3]: 12.6 µM (active)
outcome [17]: inactive
